From PubChem BioAssay (NCATS)
Inconclusive results are not listed. Calls of active or inactive are those of the source. Unless noted, calls follow the shape of the dose curve; as a rule, active = well fitted curve in either direction with a large enough effect (not every such curve was filed as active); inconclusive = small, poorly fitted or top-dose-only effect, or another doubt; inactive = flat fitted curve, though single readings scatter.

What was measured:
[1] = AP1 Signaling Pathway (AID 357); settings: ME-180 AP-1-bla reporter, EGF-induced, beta-lactamase ratio, 5 h; at 17.2 µM (top of the series) unless noted; also: % is scaled to controls: 0 for no effect and ±100 for the full control effect
Summary of the method: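 ME-180 cells with beta-lactamase reporter under AP-1 response element, stimulated with EC50 EGF; compounds tested in titration series, 5 h at 37 °C. CCF4 substrate added 2.5 h at room temperature; 460/530 nm emission ratio gave %activity and AC50.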

[2] = Stat Signaling Pathway (AID 446); settings: ME-180 SIE beta-lactamase reporter, IL-6 stimulated, 5 h; at 17.2 µM (top of the series) unless noted;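 also: ME-180 cervical cancer cells given 40 pM IL-6 alongside compound; SIE-controlled beta-lactamase reporter measured as 460/530 nm FRET emission ratio; % is scaled to controls: 0 for no effect and ±100 for the full control effect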
Summary of the method: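 Compound effects on IL-6-induced STAT reporter activity were measured in ME-180 cells. After overnight culture, cells were co-treated with 40 pM IL-6 for 5 hrs before beta-lactamase substrate loading at room temperature.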

[3] = target: Glucocorticoid receptor (Homo sapiens) (UniProt P04150); assay: GR-GFP Redistribution (AID 450;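 active = compounds whose dose series gives a full or clear partial fitted curve of increased nuclear translocation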; also: potency is read from the fitted curve at half-maximal effect)
[4] = NFAT Signaling Pathway (AID 444); settings: Jurkat NFAT-bla M1, carbachol, beta-lactamase ratio, 5 h; at 17.2 µM (top of the series) unless noted;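 also: carbachol stimulus at about its EC50 of 1 µM final; % is scaled to controls: 0 for no effect and ±100 for the full control effect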
Summary of the method: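 Read-out: CCF4 FRET ratio (460 nm/530 nm) after 1 h RT dye loading, used for %activity and AC50 from titration series. Cells: Jurkat NFAT-β-lactamase/M1 line, treated with compound plus 1 uM carbachol for 5 h, 37 °C.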

[5] = qHTS Assay for Identification of Small Molecule Agonists for Hypoxia Response Element Signaling Pathway (AID 914; active = well fitted activation curve with a large enough effect in the signal ratio, with a control signal flat, not every such curve was filed as active; the % refers to the signal ratio; also: % of control where 0% means no effect); settings: ME-180 (cervical carcinoma) HRE-bla reporter, beta-lactamase ratio, CoCl2, 17 h; activation: stronger effect = higher value
Summary of the method: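 Positive modulation of EC50 CoCl2-induced hypoxia response element signaling is measured in ME-180 cells with a beta-lactamase reporter. Compounds are titrated, incubation runs 17 hours, and %Activity derives from the blue/green ratio.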

[6] = target: Glucocorticoid receptor (Homo sapiens) (UniProt P04150); assay: GR-EFC Redistribution (AID 451; calls by dose curve; also: potency is read from the fitted curve at half-maximal effect); settings: CHO-K1 GR-EFC translocation, beta-gal luminescence, 2 h
Summary of the method: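 Translocation of GR-ED fusion to nuclear EA restores b-gal, read by luminescence after 1 h room-temperature detection. Engineered CHO-K1 biosensor cells, 1,000/well, exposed 2 h at 37 C to titrations up to 46 uM final.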

[7] = target: 3',5'-cyclic-AMP phosphodiesterase 4B (Homo sapiens) (UniProt Q07343); assay: qHTS Assay for Inhibitors of PDE-IV (AID 607; active = well fitted activation curve with a large enough effect in the main read-out, with a control signal flat, not every such curve was filed as active; also: % of control where 0% means no effect)
Summary of the method: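 ACTOne HEK293 cells carry a modified cAMP-gated CNG channel and express endogenous PDE4; plated 1000 cells/well, compounds up to 22.9 uM final. Membrane-potential dye fluorescence (ex 535/em 590) was read; parental cells received 10 uM forskolin + 100 uM RO 20-1724.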

[8] = target: Mitogen-activated protein kinase 10 (Mus musculus) (UniProt Q61831); assay: JNK3 AlphaScreen Assay (AID 530);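 also: kinase came from lysate of stimulated human HepG2 cells; signal reports phosphorylation of biotinylated GST-cJun 1-79 at Ser73 with 10 µM ATP; % is scaled to controls: 0 for no effect and ±100 for the full control effect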
Summary of the method: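 Kinase buffer: 20 mM Tris-HCl pH 7.6, 10 mM MgCl2, 1 mM DTT, 0.1 mM Na3VO4, 0.01% Tween-20; ATP 10 uM. Substrate biotin-GST-cJun(1-79), enzyme from activated HepG2 lysates. Detection by Ser73 phospho-antibody AlphaScreen.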

[9] = target: Guanine nucleotide-binding protein G(i) subunit alpha-1 (Homo sapiens) (UniProt P63096); assay: qHTS Assay for Inhibitors of RGS12 GoLoco Motif Activity (Green Fluorophore) (AID 879; active = well fitted curve in the direction sought with a large enough effect; an effect the other way counts as inactive or inconclusive;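 also: 0% = labeled peptide with Gαi1 and full inhibition = labeled peptide alone without protein; negative values mean loss of peptide binding seen as reduced polarization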)
Summary of the method: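 A drop in FITC polarization marked displacement of the FITC-tagged RGS12 GoLoco peptide (10 nM) from Gαi1 (50 nM). Compounds were incubated 10 min at room temperature in Tris pH 7.5 buffer containing 150 mM NaCl, 0.1 mM GDP and 0.05% NP40; unlabeled peptide titration served as control.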

[10] = qHTS Assay for Identification of Small Molecule Agonists for Thrombopoietin (TPO) Signaling Pathway (AID 917; active = well fitted curve in the direction sought with a large enough effect; an effect the other way counts as inactive or inconclusive; also: % is scaled to controls: 0 for no effect and ±100 for the full control effect)
Summary of the method: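 Human TPO receptor–transfected Ba/F3 cells (murine, IL-3-dependent) in IL-3-deficient medium; compounds plus TPO at EC50, 26 pM final; 24 hrs, 37 C; GpIIb-luciferase luminescence after 10 min RT detection.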

[11] = target: Muscarinic acetylcholine receptor M1 (Rattus norvegicus) (UniProt P08482); assay: qHTS Assay for Antagonists of Acetylcholine Muscarinic M1 Receptor: Kinetic Measurement of Intracellular Calcium Response (AID 943; active = well fitted curve in the direction sought with a large enough effect; an effect the other way counts as inactive or inconclusive;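 also: Fluo-4 calcium signal as peak divided by basal fluorescence over 4 min; nearly all actives have a fitted effect of over 75% in size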)
Summary of the method: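 Read-out: peak over basal Fluo-4 fluorescence, kinetic at 1 Hz for 4 min after EC80 carbachol (100 nM final). Rat M1-CHO cells, dye loaded 1 h at 37C, compound added 10 min before agonist.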

[12] = target: Muscarinic acetylcholine receptor M1 (Rattus norvegicus) (UniProt P08482); assay: qHTS Assay for Antagonists of Acetylcholine Muscarinic M1 Receptor: Measurement of IP-One Response (AID 944; active = well fitted curve in the direction sought with a large enough effect; an effect the other way counts as inactive or inconclusive; also: nearly all actives have a fitted effect of over 75% in size)
Summary of the method: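 Read-out: HTRF competition between d2-IP1 and Eu-cryptate anti-IP1 antibody, emission 620 and 665 nm. Stimulus was carbachol, EC80 (200 nM), for 30 min in M1-CHO cells (rat receptor), after 10 min compound pre-treatment.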

[13] = target: Pyruvate kinase (Leishmania mexicana) (UniProt Q27686); assay: qHTS Validation Assay for Inhibitors of Leishmania Mexicana Pyruvate Kinase (AID 945; active = well fitted curve in the direction sought with a large enough effect; an effect the other way counts as inactive or inconclusive;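 also: 0% = DMSO only neutral control wells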)
Summary of the method: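 qHTS eight-point titrations against 0.2 nM LmPYK (E451W) in imidazole buffer pH 7.2 with 0.5 mM PEP, 0.1 mM ADP; 1 h, room temperature. Readout: PKLight luminescence, normalized to neutral DMSO wells.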

[14] = target: Pyruvate kinase PKM (Homo sapiens) (UniProt P14618); assay: qHTS Assay for Activators of Human Muscle Pyruvate Kinase (AID 954; active = well fitted curve in the direction sought with a large enough effect, not every such curve was filed as active;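 also: 0% = uninhibited enzyme and -100% = no enzyme or full thiadiazolimine inhibition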)
Summary of the method: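 A coupled luminescent readout tracked ATP made from ADP by purified PKM2. Final conditions included 0.1 nM enzyme, PEP and ADP at 0.5 and 0.1 mM, pH 7.2 imidazole buffer with BSA, and a one-hour room-temperature reaction.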

[15] = target: Alpha-galactosidase A (Homo sapiens) (UniProt P06280); assay: Counterscreen for Glucocerebrosidase Inhibitors: qHTS Assay for Human alpha-Galactosidase at pH 4.5 (AID 992; active = well fitted curve in the direction sought with a large enough effect; an effect the other way counts as inactive or inconclusive; also: 0% is about no effect)
Summary of the method: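 Citrate buffer pH 4.5, Tween-20 0.005%. Enzyme 2 nM, substrate 80 uM, 20 min RT. Stop pH 10. Fluorescence Ex 365/Em 440. AC50 by Hill fit.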

[16] = target: alpha-glucosidase (Oryza sativa, rice) (UniProt Q653V4); assay: Counterscreen for Glucocerebrosidase Inhibitors: qHTS Assay for Rice alpha-Glucosidase at pH 5.0 (AID 997; active = well fitted curve in the direction sought with a large enough effect; an effect the other way counts as inactive or inconclusive;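 also: 0% = full activity with enzyme and -100% = basal without enzyme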)
Summary of the method: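 Endpoint fluorogenic assay at pH 5.0: compounds (0.7 nM to 77 uM) titrated against 4 nM rice enzyme and 400 uM 4-MU-alpha-glucoside for 20 min at room temperature; NaOH/glycine stop, read ex 365/em 440 nm, Hill-fitted AC50.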

Glucocorticoid receptor (Homo sapiens), sequence (P04150 whole entry, looked up, the tested form may be a part): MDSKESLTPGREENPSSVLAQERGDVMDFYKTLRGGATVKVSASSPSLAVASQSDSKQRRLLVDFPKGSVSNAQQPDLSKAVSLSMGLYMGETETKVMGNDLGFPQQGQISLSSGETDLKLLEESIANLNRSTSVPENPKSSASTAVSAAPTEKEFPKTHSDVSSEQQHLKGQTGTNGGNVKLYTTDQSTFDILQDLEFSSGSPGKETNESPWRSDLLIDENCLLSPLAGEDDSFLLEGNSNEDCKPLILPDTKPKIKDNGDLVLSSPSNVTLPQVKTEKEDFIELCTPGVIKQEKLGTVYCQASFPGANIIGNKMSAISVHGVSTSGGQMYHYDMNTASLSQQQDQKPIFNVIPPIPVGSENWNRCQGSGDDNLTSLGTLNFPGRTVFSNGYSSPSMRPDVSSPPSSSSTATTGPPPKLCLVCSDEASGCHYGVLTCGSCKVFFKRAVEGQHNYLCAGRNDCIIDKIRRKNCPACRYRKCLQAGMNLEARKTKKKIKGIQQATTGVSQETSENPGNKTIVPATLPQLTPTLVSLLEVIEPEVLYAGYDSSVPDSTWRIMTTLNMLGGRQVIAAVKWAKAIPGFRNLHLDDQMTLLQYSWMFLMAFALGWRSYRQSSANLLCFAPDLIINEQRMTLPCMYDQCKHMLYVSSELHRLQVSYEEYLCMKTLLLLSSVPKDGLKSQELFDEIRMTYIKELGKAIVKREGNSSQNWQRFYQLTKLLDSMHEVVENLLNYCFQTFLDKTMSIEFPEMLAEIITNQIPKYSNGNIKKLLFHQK
3',5'-cyclic-AMP phosphodiesterase 4B (Homo sapiens), sequence (Q07343 whole entry, looked up): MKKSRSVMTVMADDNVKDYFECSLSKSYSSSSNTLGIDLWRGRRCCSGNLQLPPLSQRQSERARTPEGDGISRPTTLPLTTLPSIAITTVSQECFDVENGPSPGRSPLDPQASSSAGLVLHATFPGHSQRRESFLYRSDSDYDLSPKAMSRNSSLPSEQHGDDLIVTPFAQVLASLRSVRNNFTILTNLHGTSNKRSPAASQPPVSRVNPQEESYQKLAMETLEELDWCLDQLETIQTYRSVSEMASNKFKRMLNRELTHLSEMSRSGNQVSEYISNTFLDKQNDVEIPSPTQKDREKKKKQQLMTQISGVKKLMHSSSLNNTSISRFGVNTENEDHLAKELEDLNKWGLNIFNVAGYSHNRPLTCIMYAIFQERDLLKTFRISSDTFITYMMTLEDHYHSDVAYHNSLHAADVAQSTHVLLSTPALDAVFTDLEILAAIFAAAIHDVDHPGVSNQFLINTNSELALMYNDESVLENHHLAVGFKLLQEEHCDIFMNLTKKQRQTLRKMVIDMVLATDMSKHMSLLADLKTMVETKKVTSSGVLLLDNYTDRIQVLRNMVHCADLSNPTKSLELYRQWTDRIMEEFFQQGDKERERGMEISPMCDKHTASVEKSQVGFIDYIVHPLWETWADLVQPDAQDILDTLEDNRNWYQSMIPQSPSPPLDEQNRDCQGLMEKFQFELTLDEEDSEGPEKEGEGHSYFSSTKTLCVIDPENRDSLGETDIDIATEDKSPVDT
Muscarinic acetylcholine receptor M1 (Rattus norvegicus), sequence (P08482 whole entry, looked up): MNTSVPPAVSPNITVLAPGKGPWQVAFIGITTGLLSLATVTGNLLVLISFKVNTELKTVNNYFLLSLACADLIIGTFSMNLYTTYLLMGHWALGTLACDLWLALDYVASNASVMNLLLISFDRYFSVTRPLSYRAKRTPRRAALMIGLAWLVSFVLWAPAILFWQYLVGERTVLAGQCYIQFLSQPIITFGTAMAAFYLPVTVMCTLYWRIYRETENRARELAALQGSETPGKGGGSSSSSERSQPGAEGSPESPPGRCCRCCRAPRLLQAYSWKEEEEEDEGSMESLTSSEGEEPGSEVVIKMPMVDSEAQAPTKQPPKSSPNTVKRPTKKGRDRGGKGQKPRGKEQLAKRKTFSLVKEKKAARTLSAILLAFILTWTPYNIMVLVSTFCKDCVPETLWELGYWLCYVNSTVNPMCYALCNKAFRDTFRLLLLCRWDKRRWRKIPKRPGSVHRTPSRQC
Pyruvate kinase (Leishmania mexicana), sequence (Q27686 2-499 E452W): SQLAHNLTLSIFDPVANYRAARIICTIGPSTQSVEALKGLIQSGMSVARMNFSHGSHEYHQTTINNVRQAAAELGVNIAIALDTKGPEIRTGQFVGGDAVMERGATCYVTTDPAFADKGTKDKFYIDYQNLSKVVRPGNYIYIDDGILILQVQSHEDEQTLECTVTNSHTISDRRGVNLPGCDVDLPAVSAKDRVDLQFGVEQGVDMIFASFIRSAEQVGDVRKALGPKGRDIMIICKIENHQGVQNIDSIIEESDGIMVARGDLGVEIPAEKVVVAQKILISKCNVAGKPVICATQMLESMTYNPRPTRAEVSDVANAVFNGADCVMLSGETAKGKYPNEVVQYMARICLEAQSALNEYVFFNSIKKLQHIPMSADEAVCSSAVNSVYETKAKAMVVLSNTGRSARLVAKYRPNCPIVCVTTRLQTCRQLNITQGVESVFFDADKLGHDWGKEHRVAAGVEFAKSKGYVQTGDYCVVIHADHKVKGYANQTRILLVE
Guanine nucleotide-binding protein G(i) subunit alpha-1 (Homo sapiens), sequence (P63096 whole entry, looked up): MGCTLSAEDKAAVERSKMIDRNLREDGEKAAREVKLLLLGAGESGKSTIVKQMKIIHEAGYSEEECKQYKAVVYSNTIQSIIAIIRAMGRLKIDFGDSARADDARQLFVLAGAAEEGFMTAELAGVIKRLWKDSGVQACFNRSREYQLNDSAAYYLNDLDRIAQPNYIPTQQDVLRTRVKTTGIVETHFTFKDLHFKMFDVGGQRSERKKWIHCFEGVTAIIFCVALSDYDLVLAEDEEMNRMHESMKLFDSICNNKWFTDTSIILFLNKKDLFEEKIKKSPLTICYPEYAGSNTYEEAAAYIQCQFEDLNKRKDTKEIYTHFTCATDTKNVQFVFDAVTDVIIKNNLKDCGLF
Pyruvate kinase PKM (Homo sapiens), sequence (P14618 whole entry, looked up): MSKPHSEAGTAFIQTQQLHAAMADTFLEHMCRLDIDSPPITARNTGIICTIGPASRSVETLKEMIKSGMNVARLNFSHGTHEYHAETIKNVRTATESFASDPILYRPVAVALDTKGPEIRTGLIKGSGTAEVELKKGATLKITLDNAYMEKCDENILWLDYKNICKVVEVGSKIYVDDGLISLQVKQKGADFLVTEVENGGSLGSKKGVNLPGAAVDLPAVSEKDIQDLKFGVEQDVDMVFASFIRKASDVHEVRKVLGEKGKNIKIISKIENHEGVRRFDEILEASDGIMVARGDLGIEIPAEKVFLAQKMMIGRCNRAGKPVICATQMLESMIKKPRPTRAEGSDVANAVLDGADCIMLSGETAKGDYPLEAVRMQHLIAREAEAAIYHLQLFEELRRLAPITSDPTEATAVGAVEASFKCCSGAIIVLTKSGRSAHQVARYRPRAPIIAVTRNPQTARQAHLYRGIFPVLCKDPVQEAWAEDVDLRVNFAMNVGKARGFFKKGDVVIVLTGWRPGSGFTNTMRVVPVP
Alpha-galactosidase A (Homo sapiens), sequence (P06280 whole entry, looked up): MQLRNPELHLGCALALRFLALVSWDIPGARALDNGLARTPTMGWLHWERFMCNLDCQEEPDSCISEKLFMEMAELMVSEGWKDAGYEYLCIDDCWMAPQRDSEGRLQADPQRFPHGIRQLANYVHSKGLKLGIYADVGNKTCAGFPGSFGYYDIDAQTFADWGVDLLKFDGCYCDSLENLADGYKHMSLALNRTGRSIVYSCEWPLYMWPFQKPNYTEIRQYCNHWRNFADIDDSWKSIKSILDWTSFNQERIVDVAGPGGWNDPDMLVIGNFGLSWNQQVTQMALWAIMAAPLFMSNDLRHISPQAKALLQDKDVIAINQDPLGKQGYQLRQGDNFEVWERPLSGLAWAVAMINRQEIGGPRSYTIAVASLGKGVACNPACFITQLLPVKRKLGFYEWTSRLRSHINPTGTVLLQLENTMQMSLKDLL

CCN(CC)C(=O)CSc1nc2ccccc2c(=O)n1CC1CCCCC1
inactive: activity change, negative = inhibition [1] -21.3% | activity, negative = inhibition [2] -17.5%

CSC1=Nc2sc3c(c2C2=NCCN12)CC(C)(C)OC3
inactive: activity change, negative = inhibition [1] 26% | activity, negative = inhibition [2] 14.3% | Potency [3] > 20.6 µM

CCCc1nc(NC2CCCCC2)c(C#N)c2c1COC(C)(C)C2
inactive: activity change, negative = inhibition [1] 16.4% | activity, negative = inhibition [2] 25.5%

COc1ccc(CCCNC(=O)CC#N)cc1OC
inactive: activity change, negative = inhibition [1] 13.8% | activity change, negative = inhibition [4] -4.61% | Potency [3] > 20.6 µM | activation [5] 5.59%

COc1ccc(C(=O)C2CCCCC2=O)cc1 (stereo unspecified)
inactive: activity change, negative = inhibition [1] 2.34% | activity change, negative = inhibition [4] -0.888% | Potency [3] > 20.6 µM | activation [5] 5.32%

CC1(C)Cc2c(C#N)c(NCC3CCCO3)nc(-c3ccco3)c2CO1 (stereo unspecified)
inactive: activity change, negative = inhibition [1] -9.98% | activity change, negative = inhibition [4] 5.63% | Potency [3] > 20.6 µM | activation [5] 25.9%

CC(C)Cn1nc(NC(=O)C(C)(C)C)c2cc3ccccc3nc21
inactive: activity change, negative = inhibition [1] -20.3% | activity, negative = inhibition [2] -6.46% | Potency [3] > 20.6 µM

CC1CCN(c2ncnc3c2cnn3Cc2ccc(Cl)cc2)CC1
inactive: activity change, negative = inhibition [1] -26% | activity, negative = inhibition [2] -11.4% | Potency [3] > 20.6 µM

Clc1ccc(-c2nnc3sc(Cc4cccs4)nn23)c(Cl)c1
inactive: activity change, negative = inhibition [1] -25% | activity, negative = inhibition [2] 12.6% | Potency [3] > 20.6 µM

O=C(NCCN1CCCCC1)/C(=N\O)c1ccccc1
inactive: activity change, negative = inhibition [1] -7.56% | activity, negative = inhibition [2] -1.14% | Potency [3] > 20.6 µM

CC(C)C1Cc2c(C#N)c(N)n(C)c(=S)c2CO1 (stereo unspecified)
inactive: activity change, negative = inhibition [1] -4.25% | activity change, negative = inhibition [4] -23.6% | Potency [3] > 20.6 µM | activation [5] -0.94%

CCN(CC)CCCn1c(C)cc2c(c1=O)C(c1ccc(OC)c(OC)c1OC)C(C#N)=C(N)O2 (stereo unspecified)
inactive: activity change, negative = inhibition [1] 6.36% | activity, negative = inhibition [2] 10.3%

CC[C@H](C)[C@@H]1O[C@]2(CC[C@@H]1C)C[C@H]1C[C@H](CC=C(C)[C@@H](O[C@@H]3C[C@H](OC)[C@H](O[C@@H]4C[C@H](OC)[C@H](O)[C@H](C)O4)[C@H](C)O3)[C@@H](C)C=CC=C3CO[C@@H]4[C@@H](O)C(C)=C[C@@H](C(=O)O1)[C@]34O)O2
inactive: activity change, negative = inhibition [1] -26.8% | activity change, negative = inhibition [4] -35.3% | Potency [3] > 20.6 µM | Potency [6] > 20.6 µM | Potency [7]

CCCCCCCCCC(=O)N[C@@H](CN1CCOCC1)[C@@H](O)c1ccccc1
inactive: activity change, negative = inhibition [1] 5.88% [at 38 µM] | activity change, negative = inhibition [4] 1.34% [at 38 µM] | Potency [3] > 46 µM | Potency [6] > 46 µM | Potency [8] | Potency [7] | outcome [9] | Potency [10] | Potency [11] | Potency [12] | Potency [13] | outcome [14] | outcome [15] | outcome [16]
